Several values for one entry are separate records, joined by “and”; a condition that tells them apart may be missing. Equal values may be shown once. Inconclusive results are not listed. Entries that show only a call come without a potency. A number with no mark means an inactive call. Activity calls are given as the source filed them. Unless noted, calls come from the whole dose curve; as a rule, active = well fitted curve in the direction sought with a large enough effect in the repeat runs; inconclusive = weak or mixed curves; inactive = no such curve, though single readings can be large; an effect the other way counts as inactive or inconclusive.
Assays:
[1] = qHTS assay to identify small molecule agonists of the NFkB signaling pathway (AID 1159509; active = well fitted curve in the direction sought with a large enough effect in the signal ratio in the repeat runs, not every such curve was filed as active; the % refers to the signal ratio)
Method in brief: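 Readout: FRET fluorescence, 405 nm excitation, 460/530 nm emission; beta-lactamase expression disrupts FRET. Cells: ME-180 stably carrying NF-kB-driven bla reporter. Compound exposure 5 hr, 37 C, 5% CO2.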

[2] = qHTS assay to identify small molecule agonists of the NFkB signaling pathway - cell viability counter screen (AID 1159515; calls by dose curve; note: nearly all actives have a fitted effect of over 55% in size)
Method in brief: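 Parallel cytotoxicity counter screen in ME-180 cells carrying an NFkB-response-element beta-lactamase reporter, 2,000 cells/well. Compound exposure lasted 5 hr at 37 C, 5% CO2. Cell viability was quantified by CellTiter-Glo luminescence.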

[3] = qHTS assay to identify small molecule agonists of the endoplasmic reticulum stress response signaling pathway (AID 1159516; active = well fitted activation curve with a large enough effect in the signal ratio in the repeat runs, not every such curve was filed as active; the % refers to the signal ratio)
Method in brief: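 Using a HeLa line with an ESRE-driven beta-lactamase gene, agonist activity was measured by FRET substrate fluorescence (460 and 530 nm emission) after cells were treated with compounds for 5 hr at 37 C and 5% CO2.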

[4] = qHTS assay to identify small molecule agonists of the endoplasmic reticulum stress response signaling pathway - cell viability counter screen (AID 1159517; calls by dose curve;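 note: HeLa cells carrying an ER stress response element beta-lactamase reporter; nearly all actives have a fitted effect of over 50% in size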)
Method in brief: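 After overnight attachment, ESRE-bla HeLa cells were treated with Tox21 library compounds for 5 hr. CellTiter-Glo luminescence, read 30 min post-addition at room temperature, reported viability.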

[5] = qHTS assay to identify small molecule antagonists of the retinoid-related orphan receptor gamma (ROR-gamma) signaling pathway - cell viability counter screen (AID 1159520); note: nearly all actives have a fitted effect of over 50% in size
Method in brief: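 Cytotoxicity was read from cellular ATP (CellTiter-Glo luminescence) after 16 hr at 37 C with 1 uM doxycycline induction. The inducer was added 2 hr after compound transfer to Tet-on ROR gamma CHO cells.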

[6] = qHTS assay to identify small molecule agonists of the AP-1 signaling pathway - cell viability counter screen (AID 1159525; calls by dose curve; note: nearly all actives have a fitted effect of over 55% in size)
Method in brief: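 Intracellular ATP by Cell Titer Glo luminescence (30 min, RT) in the same ME-180 AP-1-bla wells after the 5 h compound exposure at 37 °C. Normalised to tetra n-octyl ammonium bromide and DMSO controls.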

[7] = qHTS assay to identify small molecule agonists of the AP-1 signaling pathway (AID 1159526; calls by dose curve)
[8] = qHTS assay to identify small molecule agonists of the RXR signaling pathway - cell viability counter screen (AID 1159529); note: nearly all actives have a fitted effect of over 50% in size
Method in brief: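 Cell viability is measured by CellTiter-Glo luminescence, 30 min at room temperature, in wells already read for beta-lactamase. Engineered HEK 293T cells (RXR-alpha-UAS-bla) are dosed 16 hr at 37 C. Tetraoctyl ammonium bromide serves as positive control.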

[9] = qHTS assay to identify small molecule antagonists of the retinoid acid receptor (RAR) signaling pathway - cell viability counter screen (AID 1159551); note: nearly all actives have a fitted effect of over 35% in size
Method in brief: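 ATP-based viability, C3RL4 cells, 6 h at 37 C with 1 uM final retinol co-added after compound; luminescence read 30 min post CellTiter-Glo, RT.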

[10] = qHTS assay to identify small molecule antagonists of the estrogen related receptor (ERR) signaling pathway from Tox21 library - cell viability counter screen (AID 1224834); note: nearly all actives have a fitted effect of over 30% in size
Method in brief: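 Compounds in DMSO were pinned onto ERR cells that had been incubated for 6 h, and the plates were held at 37 C for 17.5 h. CellTiter-Fluor reagent was then added and fluorescence was measured after 30 min.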

[11] = qHTS assay to identify small molecule agonists of the constitutive androstane receptor (CAR) signaling pathway - cell viability counter screen (AID 1224836); note: nearly all actives have a fitted effect of over 45% in size
Method in brief: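 Counter screen multiplexed with the CAR reporter readout: HepG2 cells co-transfected with hCAR and the CYP2B6-2.2kb construct receive a 15-concentration compound series and 0.75 uM PK11195 (final), then CellTiter-Fluor fluorescence is read after 23 h.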

[12] = qHTS assay to identify small molecule antagonists of the constitutive androstane receptor (CAR) signaling pathway - cell viability counter screen (AID 1224837); note: nearly all actives have a fitted effect of over 45% in size
Method in brief: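 Cells are seeded, rested 4 hr at 37 C/5% CO2, dosed with compound (15-point series) and 50 nM CITCO, incubated a further 23 hr, and then CellTiter-Fluor reagent is added before fluorescence is read. The line is HepG2 with stable hCAR and CYP2B6-2.2kb.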

[13] = target: Nuclear receptor subfamily 1 group I member 3 (Homo sapiens) (UniProt Q14994); test: qHTS assay to identify small molecule antagonists of the constitutive androstane receptor (CAR) signaling pathway (AID 1224838);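 note: HepG2 cells stably expressing hCAR with CYP2B6 luciferase reporter stimulated by CITCO; nearly all actives have a fitted effect of over 40% in size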
Chain of Nuclear receptor subfamily 1 group I member 3 (Homo sapiens) (Q14994 whole entry, looked up): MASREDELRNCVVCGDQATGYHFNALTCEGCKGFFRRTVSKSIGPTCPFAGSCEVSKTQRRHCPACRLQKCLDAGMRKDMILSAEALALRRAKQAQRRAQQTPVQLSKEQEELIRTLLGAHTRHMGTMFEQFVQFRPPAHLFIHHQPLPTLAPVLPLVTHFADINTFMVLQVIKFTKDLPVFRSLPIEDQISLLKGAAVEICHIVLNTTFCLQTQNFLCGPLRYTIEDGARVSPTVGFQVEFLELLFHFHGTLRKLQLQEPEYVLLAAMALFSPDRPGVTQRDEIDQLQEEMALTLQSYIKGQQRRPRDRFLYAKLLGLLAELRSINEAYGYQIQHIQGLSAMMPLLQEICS
Method in brief: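 Luminescence from a CYP2B6-2.2kb promoter reporter in hCAR-expressing HepG2 cells reflects CAR signaling. Cells received compounds at 15 concentrations and 50 nM CITCO (final), then incubated 24 h at 37 C/5% CO2.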

[14] = target: Retinoic acid receptor RXR-alpha (Homo sapiens) (UniProt P19793); test: qHTS assay to identify small molecule agonists of the RXR signaling pathway (AID 1159527; calls by dose curve; note: nearly all actives have a fitted effect of over 35% in size)
Chain of Retinoic acid receptor RXR-alpha (Homo sapiens) (P19793 whole entry, looked up): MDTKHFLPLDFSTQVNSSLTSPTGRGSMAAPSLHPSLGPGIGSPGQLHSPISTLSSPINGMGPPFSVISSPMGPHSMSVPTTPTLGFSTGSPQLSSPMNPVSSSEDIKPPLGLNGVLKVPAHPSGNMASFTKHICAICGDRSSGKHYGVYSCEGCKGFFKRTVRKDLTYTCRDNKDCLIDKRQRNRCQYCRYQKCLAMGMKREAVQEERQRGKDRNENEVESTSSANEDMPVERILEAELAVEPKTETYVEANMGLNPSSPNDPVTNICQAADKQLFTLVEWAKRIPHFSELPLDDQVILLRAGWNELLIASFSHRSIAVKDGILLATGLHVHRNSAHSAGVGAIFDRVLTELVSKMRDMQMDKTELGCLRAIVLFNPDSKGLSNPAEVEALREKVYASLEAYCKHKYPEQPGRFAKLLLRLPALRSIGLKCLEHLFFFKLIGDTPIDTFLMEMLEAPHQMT
Method in brief: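 qHTS of the Tox21 10K library in GeneBLAzer RXR-alpha HEK 293T cells carrying a beta-lactamase reporter […]; 16 hr treatment, 9-cis retinoic acid as agonist control, FRET read-out.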

[15] = qHTS assay to identify small molecule antagonists of the retinoic acid receptor (RAR) signaling pathway (AID 1159552; note: nearly all actives have a fitted effect of over 50% in size)
Method in brief: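 Quantitative HTS in C3RL4 RARE-luciferase reporter cells. Compounds were added with 1 uM (final) retinol; luminescence was read after 6 hr.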

[16] = qHTS assay to identify small molecule agonists of the retinoic acid receptor (RAR) signaling pathway (AID 1159553); settings: C3RL4 RARE luciferase reporter, agonist, 6 h; activation: at 73.3 µM (top of the series) unless noted; note: potency is the fitted concentration of half-maximal effect
Method in brief: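 Quantitative high-throughput format: the Tox21 10K library was tested on C3RL4 RARE-luciferase cells for 6 hr at 37 C and 5% CO2, with luminescence measured after a 30 min room-temperature reagent step.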

[17] = target: Luciferin 4-monooxygenase (Photinus pyralis) (UniProt P08659); test: qHTS assay to identify small molecule inhibitors of firefly luciferase (AID 1224835); note: nearly all actives have a fitted effect of over 25% in size; note: potency is the fitted concentration of half-maximal effect
Chain of Luciferin 4-monooxygenase (Photinus pyralis) (P08659 whole entry, looked up): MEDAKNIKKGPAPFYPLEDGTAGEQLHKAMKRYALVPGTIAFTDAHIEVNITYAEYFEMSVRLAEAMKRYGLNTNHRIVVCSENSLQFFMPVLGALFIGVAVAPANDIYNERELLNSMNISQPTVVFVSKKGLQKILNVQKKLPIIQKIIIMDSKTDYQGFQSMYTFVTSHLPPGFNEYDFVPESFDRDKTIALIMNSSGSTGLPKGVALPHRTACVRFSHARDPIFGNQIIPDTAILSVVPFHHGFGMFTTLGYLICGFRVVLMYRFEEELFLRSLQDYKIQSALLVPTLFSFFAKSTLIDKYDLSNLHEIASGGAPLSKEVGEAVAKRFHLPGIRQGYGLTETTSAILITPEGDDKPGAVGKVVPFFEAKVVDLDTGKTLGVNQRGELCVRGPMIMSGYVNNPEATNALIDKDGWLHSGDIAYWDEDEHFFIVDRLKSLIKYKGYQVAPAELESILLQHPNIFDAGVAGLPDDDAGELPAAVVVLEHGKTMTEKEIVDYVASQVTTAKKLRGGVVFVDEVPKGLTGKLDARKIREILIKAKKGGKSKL
Method in brief: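 Inhibition of purified Photinus luciferase is measured by luminescence. Substrate levels (D-luciferin, ATP) sit at their KM values. Each compound is tested in a concentration series.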

[18] = target: Nuclear receptor ROR-gamma (Homo sapiens) (UniProt P51449); test: qHTS assay to identify small molecule antagonists of the retinoid-related orphan receptor gamma (ROR-gamma) signaling pathway (AID 1159521; note: nearly all actives have a fitted effect of over 50% in size; note: potency is the fitted concentration of half-maximal effect)
Method in brief: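 RORγ antagonism is scored from reduced reporter luminescence in Tet-on CHO cells. Induction used 1 uM final doxycycline hyclate for 16 h at 37 C, following a 2 h compound exposure.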

Row | SMILES | outcome [1] | outcome [2] | outcome [3] | outcome [4] | Potency [5] | Potency [6] | Potency [7] | Potency [8] | outcome [9] | Potency [10] | Potency [11] | Potency [12] | Potency [13] | Potency [14] | Potency [15] | Potency [16] | Potency [17] | Potency [18]
1 | c1ccc2c(c1)oc1ccccc12 | inactive | inactive | inactive | inactive | inactive | inactive | inactive | inactive | inactive | inactive | inactive | inactive | inactive | – | – | – | – | –
2 | CN=C=S | inactive | inactive | inactive | inactive | inactive | inactive | inactive | inactive | inactive | inactive | inactive | inactive | inactive | inactive | inactive | inactive | inactive | –
3 | OCCN(CCO)CCO | inactive | inactive | inactive | inactive | inactive | inactive | inactive | inactive | inactive | inactive | inactive | inactive | inactive | inactive | inactive | inactive | inactive | –
4 | CC(Br)C(=O)O (centres undefined) | inactive | inactive | inactive | inactive | – | inactive | inactive | inactive | inactive | – | inactive | inactive | inactive | inactive | inactive | inactive | inactive | inactive
5 | O=S(=O)(c1ccc(Cl)cc1)c1cc(Cl)c(Cl)cc1Cl | inactive | inactive | inactive | inactive | – | inactive | – | inactive | inactive | inactive | inactive | inactive | inactive | – | – | inactive | inactive | –
6 | CCCN(CCC)N=O | inactive | – | inactive | inactive | inactive | inactive | inactive | inactive | inactive | inactive | inactive | inactive | inactive | inactive | inactive | inactive | inactive | inactive
7 | Nc1c(Cl)c(Cl)nc(C(=O)O)c1Cl | inactive | inactive | inactive | inactive | inactive | inactive | inactive | inactive | inactive | inactive | inactive | inactive | – | – | – | – | inactive | inactive
8 | CC(C)=C[C@@H]1[C@@H](C(=O)OCc2coc(Cc3ccccc3)c2)C1(C)C | inactive | inactive | inactive | inactive | inactive | inactive | inactive | inactive | inactive | inactive | inactive | inactive | inactive | – | inactive | inactive | inactive | –
9 | Clc1cccc(Cl)c1Cl | inactive | inactive | inactive | inactive | – | inactive | inactive | inactive | inactive | – | inactive | inactive | inactive | inactive | inactive | inactive | inactive | inactive
10 | CCCCCOC(=O)c1ccccc1C(=O)OCCCCC | inactive | inactive | inactive | inactive | – | inactive | – | inactive | inactive | – | inactive | inactive | inactive | inactive | – | – | inactive | inactive
11 | CC(C)OC(=O)Nc1cccc(Cl)c1 | inactive | inactive | inactive | inactive | – | inactive | – | inactive | inactive | inactive | inactive | inactive | – | inactive | inactive | 6.11 µM (active) | 31.3 µM (active) and 35.6 µM (active) | inactive
12 | CNC(=O)Oc1ccccc1OC(C)C | inactive | – | inactive | inactive | inactive | inactive | inactive | inactive | inactive | inactive | inactive | inactive | inactive | inactive | inactive | inactive | inactive | inactive
13 | CCC(C)(CC)c1cc(NC(=O)c2c(OC)cccc2OC)on1 | inactive | inactive | inactive | inactive | inactive | inactive | inactive | inactive | inactive | – | inactive | inactive | inactive | – | inactive | inactive | inactive | –
14 | C=CCO | inactive | inactive | inactive | inactive | inactive | inactive | inactive | inactive | inactive | inactive | inactive | inactive | inactive | inactive | – | – | inactive | –
15 | COC(=O)c1ccccc1N | inactive | inactive | inactive | inactive | inactive | inactive | inactive | inactive | inactive | inactive | inactive | inactive | inactive | – | – | – | inactive | inactive
16 | COC(=O)NC(=S)Nc1ccccc1NC(=S)NC(=O)OC | inactive | inactive | inactive | inactive | – | inactive | inactive | inactive | inactive | – | inactive | inactive | inactive | inactive | – | – | inactive | inactive
17 | [O-][Cl+2]([O-])O | inactive | inactive | inactive | inactive | – | inactive | inactive | inactive | inactive | inactive | inactive | inactive | inactive | inactive | inactive | inactive | inactive | –
18 | C[C@]12CC[C@H]3[C@@H](CC[C@@]45O[C@@H]4C(O)=C(C#N)C[C@]35C)[C@@H]1CC[C@@H]2O | inactive | inactive | inactive | inactive | inactive | inactive | inactive | inactive | inactive | – | inactive | inactive | inactive | – | – | – | inactive | 48.6 µM (active)
19 | O=[N+]([O-])c1ccc([As](=O)(O)O)cc1 | inactive | inactive | inactive | inactive | inactive | inactive | inactive | inactive | inactive | – | inactive | inactive | inactive | inactive | inactive | inactive | inactive | –

From PubChem BioAssay (Tox21)
